# Most compounds without a hit are left out; they make up all but 1.1% or so of the library.
# GLS inh = blocks human kidney-isoform glutaminase activity; O94925; GLS enzymatic activity, qHTS titration; Potency, µM (series often up to 45.5 µM), inactives show at the highest dose activity change, negative = inhibition, usual class: inhibitors; hit rate 0.21% among 410,000; AID 624170
#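 Coupled fluorescence readout: glutamate oxidase/HRP/Amplex Red detect glutamate formed by hKGA from L-glutamine (1 mM solution added). Buffer 45 mM KH2PO4 pH 8.2, 0.02% Tween-20; reads at t0 and 30 min RT.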
# Tb PFK inh = T. brucei PFK enzyme inhibition; T. brucei PFK, ADP-Glo luminescence; Potency, µM (series often up to 57.5 µM), for inactives: at the highest dose activity, negative = inhibition, usual class: inhibitors; hit rate 0.17% among 330,000;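 further: 0% = uninhibited 1x PFK enzyme wells and -100% = no-enzyme wells; nearly all actives have a fitted effect of over 60% in size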
#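 Luminescent ADP detection (ADP-Glo, two-step: ATP depletion then ADP-to-ATP conversion for luciferase) reported PFK activity after 45 min room-temperature reaction of 1.25 nM enzyme with 0.5 mM F6P and 0.1 mM ATP at pH 8.0.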
# PGK inhibitor = inhibitors of T. brucei phosphoglycerate kinase | P07378 | PGK/GAPDH coupled, Kinase-Glo luminescence, 60 min | Potency, µM (top dose mostly 57.5 µM), without a hit: at the highest dose activity change, negative = inhibition, actives largely listed as inhibitors | hit rate 0.043% among 380,000; further: nearly all actives have a fitted effect of over 60% in size
#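 Luminescent ATP detection (Kinase-Glo Plus) follows a 60-minute room-temperature incubation, with wells lacking PGK as controls. Buffer: 100 mM TEA (pH 7.6), 5 mM MgCl2, 0.01% Tween-20. Coupling enzyme GAPDH (100 nM final) supplies unstable 1,3-BPG in-well.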
# Pin1 inh = inhibitors of human Pin1. Pin1 FP peptide displacement, HiFluor488, 10 min. Potency, µM (doses to about 115 µM), for inactives: top-dose activity, negative = inhibition, hits mostly inhibitors. Q13526. AID 504891. hit rate 0.009% among 390,000; active means well fitted inhibition curve with a large enough effect in the polarisation, with a control signal flat, not every such curve was filed as active; inconclusive means small, poorly fitted or top-dose-only effect, or effect the other way, or a change in a side signal; inactive means no such curve, though single readings can be large or run the other way; the % refers to the polarisation
# Target sequence (Q13526 whole entry, looked up): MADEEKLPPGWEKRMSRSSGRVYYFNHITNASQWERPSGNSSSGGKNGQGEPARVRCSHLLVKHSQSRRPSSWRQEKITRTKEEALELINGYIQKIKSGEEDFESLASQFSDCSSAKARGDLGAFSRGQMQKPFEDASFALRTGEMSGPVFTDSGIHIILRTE
# VDR inhibitor = inhibitors of human vitamin D receptor | P11473 | VDR-SRC2-3 peptide fluorescence polarization, 2 h | Potency, µM, for the others: max response, negative = inhibition, most hits filed as inhibitors | hit rate 0.93% among 400,000 | AID 504847
# Target sequence (P11473 whole entry, looked up): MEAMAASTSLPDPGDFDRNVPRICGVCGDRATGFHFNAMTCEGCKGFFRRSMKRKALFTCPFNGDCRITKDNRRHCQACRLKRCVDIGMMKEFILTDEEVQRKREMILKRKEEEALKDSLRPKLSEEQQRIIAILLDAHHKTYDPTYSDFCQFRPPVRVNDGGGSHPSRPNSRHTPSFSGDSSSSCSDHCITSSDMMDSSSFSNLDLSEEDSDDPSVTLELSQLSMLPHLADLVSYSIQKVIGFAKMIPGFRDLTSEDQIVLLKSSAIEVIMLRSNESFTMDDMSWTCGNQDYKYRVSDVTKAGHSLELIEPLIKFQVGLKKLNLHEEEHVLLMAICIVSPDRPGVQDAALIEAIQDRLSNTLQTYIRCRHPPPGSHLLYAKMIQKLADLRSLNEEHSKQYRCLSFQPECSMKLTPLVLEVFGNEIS
#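 Measured by FP: displacement of SRC2-3 coactivator peptide from VDR by library compounds, following a two-hour ambient incubation.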
# * marks the source's active call; other numbers are inactive results; i = inactive; u = inconclusive; x = not tested or not shown; ! = not active in a repeat; [ ] = remark or other dose. Unless noted, the call rests on the fitted dose curve; in most records, active means well fitted curve in the direction sought with a large enough effect; inconclusive means small, poorly fitted or top-dose-only effect, or another doubt; inactive means no such curve, though single readings can be large; an effect the other way counts as inactive or inconclusive. Unless noted, on the % scale 0 is the no-effect control and ±100 the full control effect; potency means the concentration at half of the fitted maximal effect.
SMILES,GLS inh,Tb PFK inh,PGK inhibitor,Pin1 inh,VDR inhibitor
Cc1nc(SCC(=O)c2ccccc2)n[nH]1,0%,u,-13%,-9%,50µM*
O=c1[nH]c(-c2ccncc2)nc2ccccc12,-12%,1%,-7%,-1%,79µM*
CC(C)(C)C(Cn1ccnc1)NC(=O)c1ccc2nc(C3CC3)oc2c1 (stereo unspecified),-4%,1%,i,1%,0%
O=[N+]([O-])c1cc(C(F)(F)F)ccc1NCC1CCCO1 (stereo unspecified),u,1%,11%,0%,79µM*
CC(=O)Nc1ccc(S(=O)(=O)NNc2cccc(C)c2)cc1,20%,u,-3%,-1%,79µM*
O=C(CC1SC(=O)N(c2ccccc2)C1=O)Nc1cccc2ccccc12 (stereo unspecified),10µM*,2%,-1%,0%,45µM*
Cc1ccc(NC2Sc3ccccc3NC2=O)cc1 (stereo unspecified),-10%,u,-7%,-2%,11µM*
CN(C)C(=O)c1ccc(-c2cncnc2N2CCNCC2)cc1,x,x,x,x,-3%
COC(=O)C1(C)C=C(Nc2ccc(OC)cc2)C(=O)N1c1ccc(OC)cc1 (stereo unspecified),x,x,x,x,9%
Cc1ccc(N2/C(=N/c3nc(C)cc(C)n3)NC(=O)CC2C(=O)O)cc1 (stereo unspecified),11%,-2%,-3%[11.5 µM],-3%,-4%
CC(=O)c1ccc(NC(=O)Cn2c(=O)oc3cc(S(=O)(=O)N4CCCCC4)ccc32)cc1,8%,x,-8%,16%,4%
Cc1cc(C)nc(/N=c2/ssnc2Cl)c1,10%,-23%,i,-8%,28µM*
COC(=O)c1c(-c2ccc(C(C)(C)C)cc2)csc1NC(=O)C1C2CCC(O2)C1C(=O)O (stereo unspecified),u,-26%,-3%,-3%,45µM*
COc1ncc2nc(-c3cn(C)c4ccccc34)c(=O)n(C)c2n1,x,x,x,x,4%
CCc1nn(CC(=O)Nc2ccc(C)c(F)c2)c(=O)c2cc3cc(C)ccc3n12,-9%,x,5%,0%,-6%
C[C@H](NC(=O)CNC(=O)[C@@H](NC(=O)[C@H](Cc1ccccc1)NC(=O)CNC(=O)CNC[C@@H](N)Cc1ccccc1)[C@@H](C)O)C(=O)N[C@@H](CCCN=C(N)N)C(=O)N[C@@H](CCCCN)C(=O)N[C@@H](CO)C(=O)N[C@@H](C)C(=O)N[C@@H](CCCN=C(N)N)C(=O)N[C@@H](CCCCN)C(N)=O,x,x,x,x,-4%
COc1cc(O)c(C(=O)/C=C/c2ccccc2)c(OC)c1,4%,-2%,-3%,-5%,14µM*
CN(C)c1ccc(NC(=O)N2CCOCC2)cc1,20%,-17%,-4%,3%,14µM*
COc1ccccc1Cc1c(-c2ccco2)nc2cc(C)c(Br)c(C)n12,3%,x,x,x,x
COc1ccc(NC(=O)c2cc(-c3ccco3)nc3ccccc23)cc1S(=O)(=O)N1CCOCC1,u,0%,-8%,-19%,28µM*
O=C(O)c1ccc(-c2ccc(/C=C3\NC(=O)N(Cc4ccc(Cl)cc4)C3=O)o2)cc1Cl,0%,-11%,25µM*,x,79µM*
O=C(CS(=O)(=O)c1cccc2nsnc12)N1CCN(c2ccc(F)cc2)CC1,28%,x,-6%,-3%,8%
N#Cc1cc(NCC2CCCO2)c([N+](=O)[O-])cc1C#N (stereo unspecified),9%,-1%,0%,-3%,5%
COc1cc(/C=N/NC(=O)c2cccc([N+](=O)[O-])c2)ccc1OCc1ccccc1,-2%,-2%,-4%,-1%,6%
Cc1c(C(=O)N2CCOCC2)oc2c1-c1nn(CC(=O)NCc3cccc(Cl)c3)cc1CC2,-2%,x,0%,-2%,11%
SMILES,GLS inh,Tb PFK inh,PGK inhibitor,Pin1 inh,VDR inhibitor
CN(C)c1ncc(C2=C(Cl)C(=O)C(N3CCCC3)=C(Cl)C2=O)s1,12%,x,-26%,u,28µM*
CCN(CC)c1ccc(/C=C2/SC(=O)N(C(C)C)C2=O)o1,u,-26%,-6%,u,32µM*
CC[C@H](C)[C@H](NC(=O)[C@H](CC(=O)O)NC(=O)[C@H](CC(C)C)NC(=O)[C@H](NC(C)=O)C(c1ccccc1)c1ccccc1)C(=O)N[C@H](C(=O)N[C@@H](Cc1c[nH]c2ccccc12)C(=O)O)[C@@H](C)CC,x,x,x,x,3%
NC(=O)Cn1c(=O)n(Cc2ccco2)c(=O)c2c3c(sc21)CCCCC3,-16%,u,i,u,89µM*
COc1ccccc1CNCCSc1nnnn1C,8%,x,-4%,1%,7%
Cc1ccc2c(c1)C(=C(C#N)C#N)C(=O)N2CCN1CCOCC1,3%,-4%,-2%,-2%,79µM*
COc1ccc(N(C)C(=O)Nc2ccc3nsnc3c2)cc1,-1%,-4%,-2%,u,-12%
Fc1cccc(NC(=S)NNc2ccccc2)c1,28%,0%,0%,4%,40µM*
N#CC1=C2SCN(Cc3ccccc3)CN2C(=O)CC1c1ccccc1F (stereo unspecified),-14%,-10%,2%,6%,50µM*
CC1Cc2ccccc2N1C(=O)CNc1cccc(S(=O)(=O)N2CCCC2)c1 (stereo unspecified),u,0%,-5%,1%,25µM*
NC(CO)C(=O)NNCc1ccc(O)c(O)c1O (stereo unspecified),u,-16%,-4%,-8%,45µM*!
O=c1c(Br)ccc(Br)cc1Br,32%,x,2%,-9%,10µM*
N#Cc1ccc(/C=C/C(=O)c2ccccc2)cc1,10%,0%,-9%,-2%,14µM*
CC(c1ccc(F)cc1)n1c(-c2ccc3ccccc3n2)n[nH]c1=S (stereo unspecified),13µM*,-2%,-3%,2%,4%
c1cncc(-c2noc(-c3ccco3)n2)c1,-4%,-1%,-8%,5%,6%
Clc1ccc2c(SCC3CO3)c3ccccc3nc2c1 (stereo unspecified),-9%,x,-7%,3%,40µM*
CN(C)Cc1cc(C(C)(C)C)cc(C(C)(C)C)c1O,-2%,3%,3%,-1%,2%
NCCOB(c1ccccc1)c1ccccc1,x,x,x,x,14µM*
CC(C)C(=O)N(c1cc2sc(=O)oc2c2ccccc12)S(=O)(=O)c1cccs1,11%,-24%,-7%,9%,35µM*
CCc1ccccc1NC(=O)Cn1c(=O)n(CCc2ccccc2)c(=O)c2sc3ccccc3c21,-2%,x,-3%,1%,-14%
CCCCC[C@H](O)/C=C/[C@H]1C(=O)C[C@H](O)[C@@H]1C/C=C\CCCC(=O)O,x,x,x,x,3%
CC12CCC(c3c1nc1ccccc1[n+]3[O-])C2(C)C (stereo unspecified),u,-3%,0%,-1%,71µM*
O=C(CNC(=O)c1ccco1)N=Nc1c(O)n(CCc2ccccc2)c2ccccc12,3%,13%,1%,-1%,-3%
CCN(CC)c1nc(C#N)nc(N2CCOCC2)n1,x,x,x,3%,-13%
CN(Cc1ccco1)c1nc(-c2cccc(C#N)c2)nc2ccccc12,x,x,x,x,45µM*
CC[C@@H](C)[C@H](NC(=O)OC(C)(C)C)c1nnc(S(=O)(=O)Cc2cc(C)ccc2C)o1,1%,2%,8%,-2%,11µM*
O=C1OC(c2ccccc2)=NC12CC2c1ccc(Cl)cc1 (stereo unspecified),u,-10%,-10%,2%,25µM*
CCCCOc1ccccc1C(=O)N(Cc1ccc(C)o1)C1CCS(=O)(=O)C1 (stereo unspecified),-9%,-2%,-5%,2%,4%

# From PubChem BioAssay
